# High-throughput results from PubChem.
# JMJD2A Tudor inh = inhibitors of human JMJD2A Tudor domain; AlphaScreen JMJD2A-Tudor / H3K4me3 peptide binding; Potency, µM (top dose mostly 114 µM), for the others: at the highest dose activity change, negative = inhibition, actives largely listed as inhibitors; 390,000 compounds, 4.4% hits; AID 504339; also: potency is read from the fitted curve at half-maximal effect; % is scaled to controls: 0 for no effect and ±100 for the full control effect; nearly all actives have a fitted effect of over 50% in size
# G9a inh = inhibitors of human histone lysine methyltransferase G9a; Q96KQ7; G9a H3K9 monomethylation, AlphaScreen, 2 h; Potency, µM (highest dose often 102 µM), without a hit: at the highest dose activity, negative = inhibition, hits mostly inhibitors; 350,000 compounds, 8.8% hits; also: potency is read from the fitted curve at half-maximal effect; % is scaled to controls: 0 for no effect and ±100 for the full control effect; nearly all actives have a fitted effect of over 75% in size
#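 AlphaScreen detection with an anti-monomethyl H3K9 antibody quantified product after a 2 h room-temperature reaction containing 500 nM biotinylated H3K9 peptide, 20 µM SAM and 20 nM enzyme, which had been preincubated 15 min with compound.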
# PI5P4K alpha inh = blocks human PI5P4K alpha kinase activity; P48426; PI5P4Kalpha enzyme, ADP-Glo luminescence, 60 min; active compounds read low; max response, %; 330,000 compounds, 1.2% hits; active = max response of -50% or lower; inconclusive = between -30% and -50%; inactive = -30% or higher; also: value at the top dose of about 77 µM; % is scaled to controls: 0 for no effect and ±100 for the full control effect
# Target sequence (P48426 whole entry, looked up): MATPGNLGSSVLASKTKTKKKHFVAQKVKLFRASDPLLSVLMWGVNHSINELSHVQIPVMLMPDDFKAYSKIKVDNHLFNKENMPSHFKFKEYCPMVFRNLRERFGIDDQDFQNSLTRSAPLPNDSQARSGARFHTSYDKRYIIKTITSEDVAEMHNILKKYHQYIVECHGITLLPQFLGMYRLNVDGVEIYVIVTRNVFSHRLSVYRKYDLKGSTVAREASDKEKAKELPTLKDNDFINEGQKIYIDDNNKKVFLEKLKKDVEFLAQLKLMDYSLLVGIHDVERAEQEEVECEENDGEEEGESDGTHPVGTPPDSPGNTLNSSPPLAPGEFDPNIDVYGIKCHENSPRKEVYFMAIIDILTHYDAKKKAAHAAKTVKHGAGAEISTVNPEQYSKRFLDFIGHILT
#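 Controls without substrate or without enzyme flank wells where PI5P4Kalpha converts substrate using 5 microM ATP (final). Incubation lasts 60 minutes at room temperature; ADP formed is read by ADP-Glo luminescence.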
# HP1b binding inh = HP1-beta chromodomain-methylated histone interaction inhibition; AlphaScreen HP1-beta / biotin-H3K9me3 peptide binding; Potency, µM (series often up to 114 µM), for inactives: top-dose activity change, negative = inhibition, usual class: inhibitors; 390,000 compounds, 0.56% hits; also: potency is read from the fitted curve at half-maximal effect; nearly all actives have a fitted effect of over 70% in size
# Target sequence (P83916 whole entry, looked up): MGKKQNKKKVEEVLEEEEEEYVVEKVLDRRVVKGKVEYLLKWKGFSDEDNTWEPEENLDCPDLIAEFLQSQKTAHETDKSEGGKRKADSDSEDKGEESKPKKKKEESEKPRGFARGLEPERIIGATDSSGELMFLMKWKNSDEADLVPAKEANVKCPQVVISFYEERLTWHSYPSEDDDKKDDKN
#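 HP1-beta protein (50 nM final) preincubated 30 min at room temperature with biotinylated H3(1-18)K9me3 peptide (50 nM) in PBS pH 7.4, 0.01% Tween-20, then compound added for 30 min. AlphaScreen streptavidin donor/nickel chelate acceptor beads (10 ug/mL final), 30 min dark, luminescence read.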
# BAZ2B block = blocks human BAZ2B; Q9UIF8; AlphaScreen BAZ2B-H3K14Ac peptide displacement; Potency, µM (titrated, usually from 114 µM), for the others: top-dose activity change, negative = inhibition, hits mostly inhibitors; 360,000 compounds, 4.4% hits; AID 504333; also: potency is read from the fitted curve at half-maximal effect; % is scaled to controls: 0 for no effect and ±100 for the full control effect; nearly all actives have a fitted effect of over 60% in size
#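 Complex of BAZ2B and biotin-H3K14Ac (50 nM apiece) forms over 30 min at RT, then faces library compounds up to 110 uM for another 30 min; AlphaScreen beads added, 20 min dark incubation, luminescence read.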
# L3MBTL1 inh = blocks human L3MBTL1 | Q9Y468 | AlphaScreen L3MBTL1–H3K9me1 peptide binding | Potency, µM (doses to about 57.1 µM), without a hit: at the highest dose activity, negative = inhibition, usual class: inhibitors | 230,000 compounds, 0.66% hits | AID 485360; also: potency is read from the fitted curve at half-maximal effect; % is scaled to controls: 0 for no effect and ±100 for the full control effect; nearly all actives have a fitted effect of over 60% in size
#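 L3MBTL1 (50 nM) pre-complexed 30 min with biotinylated H3(1-15)K9me1 peptide (75 nM), then compounds added for 30 min at room temperature; AlphaScreen streptavidin donor/nickel chelate acceptor beads (10 ug/mL final) read after 30 min dark incubation.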
# * hit, by the source's call; ? = inconclusive; · = no result shown; [ ] = dose if it differs, or a comment. Hits are enriched below; roughly 11% of the tested compounds scored in any of these assays. Unless noted, calls follow the shape of the dose curve; as a rule, active = well fitted inhibition curve with a large enough effect; inconclusive = small, poorly fitted or top-dose-only effect; inactive = no such curve, though single readings can be large or run the other way.
SMILES,JMJD2A Tudor inh,G9a inh,PI5P4K alpha inh,HP1b binding inh,BAZ2B block,L3MBTL1 inh
CCCC(=O)Nc1nnc(C2CCCO2)s1 (stereo not given),?,13%[0.501 µM],10,29%,2%,6%
COc1cc(CN2CCN(CCCc3ccccc3)C(CCO)C2)cc(OC)c1O (stereo not given),-9%,40µM*,3,23%,4%,0%
Cc1ccc(-c2c(C(=O)Nc3ccc(F)c(F)c3)oc(=O)c3ccccc23)cc1,-14%,-44%[59 µM],·,36%,-14%,·
Cc1ccc2c(c1)C(=O)C(=O)N2CC1COc2ccccc2O1 (stereo not given),?,50µM*,0,?,?,·
O=C(Cn1c(=O)n(-c2cccc(Cl)c2)c(=O)c2sc3ccccc3c21)N1CCCC1,-19%,-39%[59 µM],·,27%,-15%,·
Cc1nn(-c2ccccc2)c2c1C1(C(=O)N(C)c3ccccc31)C(C#N)=C(N)O2 (stereo not given),-15%,-2%[12.7 µM],·,4%,-1%,0%
CN(C)CCCn1c(=O)n(CCc2ccccc2)c(=O)c2c3c(sc21)CCCCC3,56µM*,-79%,-1,-14%,?,4%
COC1=C/C(=C/c2c(N)n3nc(CC(=O)N4CCCCC4)sc3nc2=O)C=CC1=O,-13%,?,-64*,20%,-22%,·
O=C(/C=C/c1ccccc1Cl)c1cccnc1,-19%,35µM*,2,22%,-7%,·
Cc1oc2ncn(CC(C)C)c(=O)c2c1C(=O)NCCCN(Cc1ccccc1)C(C)C,-7%,-18%[59 µM],·,16%,10%[57.1 µM],·
CCOc1ccccc1NC(=O)c1cnc2n(c1=O)CCS2,1%,79µM*,1,29%,-2%,7%
Cc1n[nH]c(C)c1CCCCOc1ccccc1,-32%[57.1 µM],50µM*,5,13%,-20%,4%
COc1ccc(/C(O)=C2/C(=O)C(=O)N(CCN(C)C)C2c2ccc(C)cc2)cc1Cl (stereo not given),-9%,89µM*,2,34%,-6%,1%
Cc1ccc(-c2ccc(OCC(=O)N3CCOCC3)cc2)cc1,2%,-7%[12.7 µM],1,5%,7%,·
Cn1c(-c2cc3c(C(F)(F)F)nn(C)c3s2)n[nH]c1=S,11µM*,32µM*,-30,-11%,-35%,-6%
Cc1oc2ncn(CC(C)C)c(=O)c2c1C(=O)N(Cc1ccccc1)C(C)C,-7%,-24%[59 µM],·,14%,8%[57.1 µM],·
COc1cnc(-c2ccccn2)nc1NC(C)C,22µM*,56µM*,3,16%,3.2µM*,1µM*
C#CCOCCOCCOCCNc1nc(N2CCN(C(=O)[C@H](CCCN=C(N)N)n3cc(C(N)[C@@H](C)CC)nn3)CC2)nc(N2CCN(C(=O)[C@H](CCCCN)n3cc([C@@H](N)[C@H](C)CC)nn3)CC2)n1 (stereo not given in full),-30%,·,-2,35%,·,-5%
Cc1c(Cl)cccc1NC(=O)c1ccc2c(c1)CCCN2S(C)(=O)=O,-19%,-2%[59 µM],·,5%,4%,·
CC(/C=C1\SC(=S)N(CCC(=O)Nc2cccc(C(=O)O)c2)C1=O)=C\c1ccccc1,?,45µM*,-77*,71µM*,56µM*,·
COC(=O)c1ccc(Cl)cc1NC(=O)N1CCC(CN2CCC(C)CC2)CC1,-18%,-14%[59 µM],·,23%,5%,·
O=c1c2c([N+](=O)[O-])cc([N+](=O)[O-])cc2sn1-c1ccc(Br)cc1,18µM*,1.4µM*,-85*,7.9µM*,5µM*,-18%
N#CCCn1c(=O)c(-c2cccc(C#N)c2)nc2cnc(N3CCOCC3)nc21,·,8%[0.501 µM],·,·,·,·
O=C(N/N=C/c1ccc(Cl)cc1Cl)c1cccc(N2CCCC2=O)c1,-11%,-4%,0,9%,-8%,·
CCN(c1cccc(C)c1)S(=O)(=O)c1nnc(NC(=O)C2CCCCC2)s1,83%,83%[59 µM],·,206%,98%,·
SMILES,JMJD2A Tudor inh,G9a inh,PI5P4K alpha inh,HP1b binding inh,BAZ2B block,L3MBTL1 inh
CN(C)c1cc(Nc2ccc(O)cc2)c([N+](=O)[O-])c2nonc12,5%[11.4 µM],-2%,2,-3%,-18%,·
COc1cc(C(Nc2ccc3c(c2)OCO3)C(=O)NC2CCCCC2)cc(OC)c1OC (stereo not given),?,2.8µM*,-10,-31%,40µM*,-10%[11.4 µM]
Cc1ccc(N(CCC#N)C(=O)COC(=O)c2cc(C)no2)cc1,-13%,22µM*,-9,14%,10%,-3%
COc1ccc(Cl)cc1NC(=O)C1CSC(c2ccncc2)=N1 (stereo not given),-14%,11µM*,8,19%,-20%,8%
COc1cccc(C(=O)N2CCN(C(=O)c3cccc4ccccc34)CC2)c1OC,6%,-12%[59 µM],0,16%,·,-4%
O=C(NCc1ccco1)/C(=C\c1ccco1)NC(=O)c1ccco1,-20%,45µM*,-5,23%,10%,-16%
COc1cccc(CNc2nc(Cl)nc3nc[nH]c23)c1,-11%,·,·,29%,·,·
COc1ccc(CCNC(=O)c2ccc(CNS(=O)(=O)c3ccc(C(C)(C)C)cc3)cc2)cc1OC,-15%,-6%[59 µM],-4,20%,-7%,7%
COc1ccc(C2C(C(=O)c3ccc(C)o3)=C(O)C(=O)N2c2cc(C)on2)cc1OC (stereo not given),?,?,4,0%,-37%,3%
Cc1cc(Nc2ccccc2)c2c([N+](=O)[O-])c(C)cc(C)c2n1,25µM*,22µM*,19,40µM*,32µM*,?
O=C(CS(=O)(=O)c1cccc2nsnc12)Nc1ccc(F)cc1F,-10%,0%[59 µM],·,23%,-1%,·
COc1ccc(C(CCNCc2ccc(N(C)C)cc2)C(C)C)cc1 (stereo not given),32µM*,32µM*,2,?,25µM*,?
